Data from PubChem BioAssay (NCI).
This is part of a sample that, as a whole, favours compounds with a hit. Of some 79,000 tested, about 15% had one in any assay. Activity calls are given as the source filed them. Cut-off read from the data, not from the text of the source: active = growth inhibition above about 70%; inactive = the rest.

Assays:
[1] = NCI Yeast Anticancer Drug Screen. Data for the rad52 strain (AID 147);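 note: 0% = growth of vehicle-treated control cultures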; settings: S. cerevisiae rad52 mutant growth inhibition, hits give high values
Summary of the method: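 Compounds are applied to a genetically defined yeast strain lacking normal DNA damage repair, and inhibition of growth is expressed relative to cultures given vehicle only.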

[2] = NCI Yeast Anticancer Drug Screen. Data for the wt1 strain (AID 149);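 note: 0% = growth of vehicle-treated wt1 cultures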; settings: S. cerevisiae wt1 strain (SPY 50644) growth inhibition, hits give high values
Summary of the method: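 Measured: growth of wt1 yeast under compound versus vehicle treatment, reported as inhibition.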

[3] = NCI Yeast Anticancer Drug Screen. Data for the mgt1 strain (AID 153); settings: S. cerevisiae mgt1 mutant growth inhibition, hits give high values
Summary of the method: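 Strain: mgt1 yeast, one of a set carrying defined DNA damage repair or cell cycle control alterations. Compound-treated growth compared with vehicle.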

[4] = NCI Yeast Anticancer Drug Screen. Data for the rad50 strain (AID 155);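 note: 0% = growth of vehicle-only cultures of the same strain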; settings: S. cerevisiae rad50 strain growth inhibition, hits give high values
Summary of the method: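 Growth of the mutant yeast was measured after compound exposure and referenced to vehicle-treated cultures.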

[5] = NCI Yeast Anticancer Drug Screen. Data for the mec2-1 strain (AID 157); settings: S. cerevisiae mec2-1 strain, hits give high values
Summary of the method: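 Strain: mec2-1 (DNA repair/cell cycle alteration). Compound exposure, then growth measured; inhibition expressed relative to vehicle.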

[6] = NCI Yeast Anticancer Drug Screen. Data for the rad14 strain (AID 159);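 note: 0% = growth of vehicle-treated control cultures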; settings: S. cerevisiae rad14 strain growth inhibition, hits give high values
Summary of the method: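 Here, inhibition of yeast growth was measured after compound exposure, using a strain with a genetic defect in DNA damage repair and vehicle-treated cultures as the reference.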

[7] = NCI Yeast Anticancer Drug Screen. Data for the sgs1 mgt1 strain (AID 161);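 note: 0% = growth of cultures given vehicle only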; settings: S. cerevisiae sgs1 mgt1 strain, hits give high values
Summary of the method: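 Genetically altered yeast, compound exposure, growth inhibition relative to vehicle.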

[8] = NCI Yeast Anticancer Drug Screen. Data for the CLN2oe strain (AID 163);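 note: 0% = growth of vehicle-only control cultures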; settings: S. cerevisiae CLN2oe strain, hits give high values
Summary of the method: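 Growth of a genetically modified yeast strain is measured after compound exposure and compared with cultures given vehicle alone.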

[9] = NCI Yeast Anticancer Drug Screen. Data for the cln2 rad14 strain (AID 165);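 note: 0% = growth equal to vehicle treated cultures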; settings: S. cerevisiae cln2 rad14 strain, hits give high values
Summary of the method: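 Compounds are applied to the cln2 rad14 yeast strain, and growth is then compared with that of vehicle-treated cultures to give inhibition.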

[10] = NCI Yeast Anticancer Drug Screen. Data for the bub3 strain (AID 167); settings: S. cerevisiae bub3 mutant strain, hits give high values
Summary of the method: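 Whole-cell yeast assay. The mutant strain was incubated with compounds, and growth inhibition was determined by comparison with vehicle-treated cells.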

[11] = NCI Yeast Anticancer Drug Screen. Data for the wt2 strain (AID 169);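 note: 0% = growth of vehicle-treated yeast cultures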; settings: S. cerevisiae wt2 strain growth inhibition, hits give high values
Summary of the method: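 This strain belongs to a panel of yeast strains with defined genetic alterations in DNA damage repair or cell cycle control. Compounds are applied, and growth inhibition is measured against vehicle-treated cultures.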

[12] = NCI Yeast Anticancer Drug Screen. Data for the mlh1 strain (AID 171);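 note: 0% = growth of vehicle-treated control cultures of the same strain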; settings: S. cerevisiae mlh1 strain growth inhibition, hits give high values
Summary of the method: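 Growth of the mutant yeast strain after compound exposure, expressed as inhibition relative to vehicle-only controls.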

[13] = NCI Yeast Anticancer Drug Screen. Data for the mlh1 rad18 strain (AID 175); settings: S. cerevisiae mlh1 rad18 strain growth inhibition, hits give high values
Summary of the method: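 Read-out is yeast growth inhibition, calculated against vehicle-only controls. The compound was applied to a strain engineered with DNA damage repair alterations.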

[14] = NCI Yeast Anticancer Drug Screen. Data for the rad18 strain (AID 177); settings: S. cerevisiae rad18 mutant growth inhibition, hits give high values
Summary of the method: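 Growth of the mutant yeast strain after compound exposure, normalised to vehicle-only cultures.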

[15] = NCI Yeast Anticancer Drug Screen. Data for the sgs1 strain (AID 173);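 note: 0% = growth of vehicle-only control cultures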; settings: S. cerevisiae sgs1 mutant, hits give high values
Summary of the method: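 Growth of a yeast strain bearing a defined genetic alteration is measured after compound treatment. Inhibition is expressed relative to vehicle-only controls.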

[16] = at 5.0 µM (retest, dose inferred, filed as 0.5)
[17] = at 50.0 µM (retest, dose inferred, filed as 5.0)

Measured: growth inhibition

COc1cc2ccnc(-c3c4ccccc4c(N)c4c(OC)c(OC)ccc34)c2cc1OC
active: [1]; at 33.0 µM 86% | [1]; at 100.0 µM 93% | [4]; [16] 78% | [4]; at 11.0 µM 77% | [4]; at 33.0 µM 90% | [4]; [17] 78% | [4]; at 100.0 µM 94% | [13]; at 50.0 µM 72.7% | [14]; at 100.0 µM 74%
inactive: [1]; at 1.2 µM 5% | [1]; at 3.7 µM 20% | [1]; at 11.0 µM 60% | [2]; at 1.2 µM -4% | [2]; at 3.7 µM -5% | [2]; at 11.0 µM -5% | [2]; at 33.0 µM -4% | [2]; at 100.0 µM 30% | [3]; at 1.2 µM -1% | [3]; at 3.7 µM -1% | [3]; at 11.0 µM 0% | [3]; at 33.0 µM 2% | [3]; at 100.0 µM 50% | [4]; at 1.2 µM 16% | [4]; at 3.7 µM 50% | [4]; at 50.0 µM 19.3% | [5]; at 1.2 µM -1% | [5]; at 3.7 µM 2% | [5]; [16] 33% | [5]; at 11.0 µM 1% | [5]; at 33.0 µM 7% | [5]; [17] 33% | [5]; at 50.0 µM -2.3% | [5]; at 100.0 µM 46% | [6]; at 1.2 µM 1% | [6]; at 3.7 µM 1% | [6]; at 11.0 µM 3% | [6]; at 33.0 µM 8% | [6]; at 100.0 µM 43% | [7]; [16] 24% | [7]; [17] 24% | [7]; at 50.0 µM -13.9% | [8]; at 1.2 µM -1% | [8]; at 3.7 µM 7% | [8]; at 11.0 µM 9% | [8]; at 33.0 µM 17% | [8]; at 100.0 µM 37% | [9]; [16] 22% | [9]; [17] 22% | [9]; at 50.0 µM 10.8% | [10]; at 1.2 µM -5% | [10]; at 3.7 µM 1% | [10]; [16] -3% | [10]; at 11.0 µM 9% | [10]; at 33.0 µM -4% | [10]; [17] -3% | [10]; at 50.0 µM 6.45% | [10]; at 100.0 µM 24% | [11]; at 1.2 µM -2% | [11]; at 3.7 µM -2% | [11]; at 11.0 µM -2% | [11]; at 33.0 µM 4% | [11]; at 100.0 µM 47% | [12]; at 1.2 µM -4% | [12]; at 3.7 µM -2% | [12]; at 11.0 µM 0% | [12]; at 33.0 µM 2% | [12]; at 100.0 µM 52% | [13]; [16] 23% | [13]; [17] 23% | [14]; at 1.2 µM 0% | [14]; at 3.7 µM -5% | [14]; at 11.0 µM 8% | [14]; at 33.0 µM 31%

CC(=O)ON=C1C=CC(=C(C#N)c2ccc(Cl)cc2)C=C1
inactive: [1]; at 1.2 µM 1% | [1]; at 3.7 µM -1% | [1]; at 11.0 µM 1% | [1]; at 33.0 µM 22% | [1]; at 100.0 µM 69% | [2]; at 1.2 µM 0% | [2]; at 3.7 µM 0% | [2]; at 11.0 µM 4% | [2]; at 33.0 µM 10% | [2]; at 100.0 µM 61% | [3]; at 1.2 µM 0% | [3]; at 3.7 µM 2% | [3]; at 11.0 µM 4% | [3]; at 33.0 µM 42% | [4]; at 1.2 µM 0% | [4]; at 3.7 µM -3% | [4]; [16] 25% | [4]; at 11.0 µM -1% | [4]; at 33.0 µM 9% | [4]; at 100.0 µM 59% | [5]; at 1.2 µM -1% | [5]; at 3.7 µM 0% | [5]; [16] 11% | [5]; at 11.0 µM 1% | [5]; at 33.0 µM 19% | [5]; at 100.0 µM 59% | [7]; [16] 41% | [8]; at 1.2 µM -3% | [8]; at 3.7 µM -8% | [8]; at 11.0 µM -1% | [8]; at 33.0 µM 3% | [8]; at 100.0 µM 56% | [9]; [16] 7% | [10]; at 1.2 µM -4% | [10]; at 3.7 µM -4% | [10]; [16] 3% | [10]; at 11.0 µM -5% | [10]; at 33.0 µM 7% | [10]; at 50.0 µM 56% | [10]; at 100.0 µM 50% | [11]; at 1.2 µM 1% | [11]; at 3.7 µM 3% | [11]; at 11.0 µM 9% | [11]; at 33.0 µM 52% | [12]; at 1.2 µM 4% | [12]; at 3.7 µM 3% | [12]; at 11.0 µM 9% | [12]; at 33.0 µM 38% | [15]; at 1.2 µM 2% | [15]; at 3.7 µM 10% | [15]; at 11.0 µM 16% | [15]; at 33.0 µM 58% | [13]; [16] 29% | [14]; at 1.2 µM 2% | [14]; at 3.7 µM 1% | [14]; at 11.0 µM 2% | [14]; at 33.0 µM 19% | [14]; at 100.0 µM 67%
active: [3]; at 100.0 µM 77% | [4]; [17] 97% | [4]; at 50.0 µM 99.4% | [5]; [17] 99% | [5]; at 50.0 µM 99% | [7]; [17] 99% | [7]; at 50.0 µM 99.5% | [9]; [17] 98% | [9]; at 50.0 µM 77.1% | [10]; [17] 75% | [11]; at 100.0 µM 86% | [12]; at 100.0 µM 74% | [15]; at 100.0 µM 95% | [13]; [17] 97% | [13]; at 50.0 µM 98.5%
